# In the OligoGym collection:
# Experiments:
# Experiment in all cases: pooled miR-30 sensor sort-seq; sequence = guide strand
# Settings in all cases: shRNA
# CAMKV = molecular target: CAMKV
# CAMSAP1L1 = molecular target: CAMSAP1L1
# CAPNS2 = molecular target: CAPNS2
# CAMK2N1 = molecular target: CAMK2N1
# CBWD1 = molecular target: CBWD1
# CCDC102B = molecular target: CCDC102B
# CCDC56 = molecular target: CCDC56
# CCNG1 = molecular target: CCNG1
# CD180 = molecular target: CD180
# CCNA1 = molecular target: CCNA1
# CD320 = molecular target: CD320
# CDC23 = molecular target: CDC23
# CDH2 = molecular target: CDH2
# Note: reference of the scale not given here.
sequence,measurement,setting,value
TCACTGATGACAATCTTCGAGT,sensor-assay potency score (higher = more potent),CAMKV,-1.01
TTCTGGAACTTCTTGCAGGTGT,sensor-assay potency score (higher = more potent),CAMKV,-0.129
TTGCCTGTCGTCTTGTCCTTGG,sensor-assay potency score (higher = more potent),CAMKV,-0.405
TAACACAAATAACAGGGTCTTA,sensor-assay potency score (higher = more potent),CAMKV,-0.811
ATATCTGTCAGTCACCTCCGAT,sensor-assay potency score (higher = more potent),CAMKV,-0.99
TTCACCACTTCAAACCACCAGA,sensor-assay potency score (higher = more potent),CAMSAP1L1,-0.595
ATGACAGACACAATGCTCCGGC,sensor-assay potency score (higher = more potent),CAPNS2,-0.17
TTGCTTGTGTCTCGCTCCGAGT,sensor-assay potency score (higher = more potent),CAMKV,-1.54
TCATCTTCAATAACAACCCGCT,sensor-assay potency score (higher = more potent),CAMK2N1,0.215
TTGAACTGAGCAGAAAATCTGC,sensor-assay potency score (higher = more potent),CAMKV,0.22
TTGTTCATGACAACAGAGCTTA,sensor-assay potency score (higher = more potent),CAMSAP1L1,0.195
AATAACAACCCGCTTGCTCCGG,sensor-assay potency score (higher = more potent),CAMK2N1,-0.79
TAAAATCCATATCTCCATCTTC,sensor-assay potency score (higher = more potent),CAPNS2,-0.0154
TTGTTGGTGTCCTGCAGGCGGC,sensor-assay potency score (higher = more potent),CAMK2N1,-1.65
TTGTATTATGTGCTTATTGGAT,sensor-assay potency score (higher = more potent),CAMSAP1L1,-0.942
TTATAGTTCTTCTTGTCGCCCA,sensor-assay potency score (higher = more potent),CAMKV,0.464
ATACTGCTTATAAACACACTGC,sensor-assay potency score (higher = more potent),CAPNS2,-0.451
TTCAGCACGTCATCAATCCTAT,sensor-assay potency score (higher = more potent),CAMK2N1,-0.353
TAGACACTTGAATCAGGCCATC,sensor-assay potency score (higher = more potent),CAPNS2,-1.43
TCTATCTCTATCCAGAGACTTG,sensor-assay potency score (higher = more potent),CAPNS2,-1.33
TACACTCTCGTTATCACCCGTG,sensor-assay potency score (higher = more potent),CAMSAP1L1,0.34
ATAACAACCCGCTTGCTCCGGC,sensor-assay potency score (higher = more potent),CAMK2N1,-0.269
TTTCATTGTTGAACTGAGCAGA,sensor-assay potency score (higher = more potent),CAMKV,0.188
TACTGTATCCATATCTTCCATT,sensor-assay potency score (higher = more potent),CAMSAP1L1,-0.745
TTGATAGACACTTGAATCAGGC,sensor-assay potency score (higher = more potent),CAPNS2,-0.108
TATACTGAGCTGCTGCAGCCTC,sensor-assay potency score (higher = more potent),CAPNS2,-0.467
TTATCCAGTACATGACAGCGTC,sensor-assay potency score (higher = more potent),CAMSAP1L1,-0.641
TACTTTTTCTATACTGACCATT,sensor-assay potency score (higher = more potent),CAMSAP1L1,-0.4
TAAAATTCACAATTCCTCCAAC,sensor-assay potency score (higher = more potent),CAPNS2,-0.361
TTCTGCTTTTTGATCATCCTTA,sensor-assay potency score (higher = more potent),CAMSAP1L1,-0.157
TTAAACATACTGCCCTACCTTT,sensor-assay potency score (higher = more potent),CAMKV,-0.684
TCTTCAATAACAACCCGCTTGC,sensor-assay potency score (higher = more potent),CAMK2N1,-0.41
TATCTCCATCTTCATTAGCATA,sensor-assay potency score (higher = more potent),CAPNS2,-1.87
TTTTGCAGCATCACTCTTGAGA,sensor-assay potency score (higher = more potent),CAMSAP1L1,-0.108
TAATTCAGCAGTAAAAGGCAGC,sensor-assay potency score (higher = more potent),CAPNS2,-0.377
TTGTCTAGTAGCTTCATTGATA,sensor-assay potency score (higher = more potent),CBWD1,-0.639
TTAACTCACAAATCACTCTGTC,sensor-assay potency score (higher = more potent),CCDC102B,0.63
TGGGAAATCGAGTAGAAGGTGT,sensor-assay potency score (higher = more potent),CCDC56,0.0738
TCGGGTGTCAGCTTCTCCCGAG,sensor-assay potency score (higher = more potent),CCDC56,-0.206
TTTGACTTTCCAACACACCTTC,sensor-assay potency score (higher = more potent),CCNG1,0.153
TAGCATTTCACATTTAGGCTTT,sensor-assay potency score (higher = more potent),CCNG1,0.478
TTTAACTGCAAAAAATAGCAGA,sensor-assay potency score (higher = more potent),CD180,-0.349
TTAGCTTTGATTTGAATGCTTC,sensor-assay potency score (higher = more potent),CCNG1,0.215
TTAGTCTCAAACCACAGACCTT,sensor-assay potency score (higher = more potent),CCNG1,-1.23
TTTAGACAGGAATCTGTCCAGT,sensor-assay potency score (higher = more potent),CCNG1,-0.19
TTAGTCTTGCAGTCATTCTGAG,sensor-assay potency score (higher = more potent),CCNG1,-0.381
TTCAGTTGAGCTTCTAGTCTTT,sensor-assay potency score (higher = more potent),CCNG1,0.39
TTCATTTTAGACAGGAATCTGT,sensor-assay potency score (higher = more potent),CCNG1,0.0756
TTGACTTTCCAACACACCTTCT,sensor-assay potency score (higher = more potent),CCNG1,-0.557
TGAGTATCTGACAAGCATCGGG,sensor-assay potency score (higher = more potent),CCNA1,0.0337
TTGTAAACAACATTAGTTGATC,sensor-assay potency score (higher = more potent),CCNA1,-0.494
TAGCTGAGGACATTCTTTGAAT,sensor-assay potency score (higher = more potent),CD180,-0.948
TTTTAGACAGGAATCTGTCCAG,sensor-assay potency score (higher = more potent),CCNG1,0.0176
TTCTATTGATTTTACAGCCAAA,sensor-assay potency score (higher = more potent),CCNG1,-1.32
TTGGATACAAGCTCTTGCCAGA,sensor-assay potency score (higher = more potent),CCNG1,-0.511
TATATCTCTTCATATTTCGAAG,sensor-assay potency score (higher = more potent),CCNA1,-1.14
TTGCTTGCTGAGGTCGATGGGG,sensor-assay potency score (higher = more potent),CCNA1,-0.835
TTGTGTTTGGTAGAGTGTCAGG,sensor-assay potency score (higher = more potent),CD180,-0.807
TGATATAGACAAACTCGTCTAC,sensor-assay potency score (higher = more potent),CCNA1,0.267
TTTCACTTAATGAATACCCTGT,sensor-assay potency score (higher = more potent),CCNA1,1.11
TAGAGATGTAGTGTATAGCATT,sensor-assay potency score (higher = more potent),CD180,-1.05
TTAACTCTACACACTTCTGTGC,sensor-assay potency score (higher = more potent),CCNG1,0.175
TAGTAGAGTTCTGCAGACCATT,sensor-assay potency score (higher = more potent),CD180,-1.3
TTTGGATACAAGCTCTTGCCAG,sensor-assay potency score (higher = more potent),CCNG1,-0.48
TTGAGTTGCAGACTGCAGCAGT,sensor-assay potency score (higher = more potent),CD180,0.0591
TTGGCTGACATCTAGACTCCTG,sensor-assay potency score (higher = more potent),CCNG1,0.244
TAAATTAATGGTGCTCTGCTGG,sensor-assay potency score (higher = more potent),CD180,-0.664
TCTGAAGACATTCTATTCCTTC,sensor-assay potency score (higher = more potent),CCNG1,-0.269
TTCAACTTCTGAACATTTGGTT,sensor-assay potency score (higher = more potent),CCNG1,0.69
TTTGTGTATGTATCATCGGTGA,sensor-assay potency score (higher = more potent),CCNA1,-0.746
TAGTCTCAAACCACAGACCTTT,sensor-assay potency score (higher = more potent),CCNG1,-0.816
TTTTGTGTATGTATCATCGGTG,sensor-assay potency score (higher = more potent),CCNA1,0.2
TTGGTCTTCGTGATAGTCCCAT,sensor-assay potency score (higher = more potent),CD180,0.105
TACACTGAGAACTAATTTCTTG,sensor-assay potency score (higher = more potent),CD180,-0.423
TAGTCTTGCAGTCATTCTGAGG,sensor-assay potency score (higher = more potent),CCNG1,-1.44
TACATTTGTGAAATGTTGCTTT,sensor-assay potency score (higher = more potent),CCNG1,0.17
TTTAACATTATTGCCATTGAAG,sensor-assay potency score (higher = more potent),CD180,-1.17
TAATTGCTTGCTGAGGTCGATG,sensor-assay potency score (higher = more potent),CCNA1,-1.07
TTCTGTTAACTCTACACACTTC,sensor-assay potency score (higher = more potent),CCNG1,-0.348
TGAAGTAGGTTGGTCTTCGTGA,sensor-assay potency score (higher = more potent),CD180,-0.298
TCTCATTGGTTCCACAGCCGAG,sensor-assay potency score (higher = more potent),CD320,-1.57
TCATCGCTGCCATCGCTGCAGT,sensor-assay potency score (higher = more potent),CD320,-1.32
TATATTTGATGTAACACTGGGC,sensor-assay potency score (higher = more potent),CDC23,0.351
TCACATTTGGTGATTCTCGGTC,sensor-assay potency score (higher = more potent),CDH2,0.353
